PubChem BioAssay
Active and inactive are the calls of the source.

assay: PSAC antagonists in infected red cells, primary screen, cell-based, P. falciparum Indochina, OD700, 18 h (AID 1157); settings: P. falciparum Indochina infected erythrocytes, osmotic lysis OD700, 18 h; higher = more signal, called active from +8 up or from −8 down

Which z-score does the source give for `COc1ccc(COC(=O)NN=C2C[C@@H](O)[C@@H](O)[C@@H]3[C@@H]4C(=O)N(C5CCCCC5)C(=O)[C@@H]4CC[C@H]23)cc1` here?
Its z-score is 0.549 (inactive).

With `CC(=O)OC[C@H]1O[C@H](C#Cc2ccccc2)C=C[C@@H]1OC(C)=O` as the compound, how does the z-score read?
Its z-score is -0.219 (inactive).

For `O=C1CCCC=C1C(CCc1ccccc1)OC(=O)c1ccc(Br)cc1` (stereo not drawn), which z-score is on record?
The z-score was -0.364 (inactive).

With `CCN1C(=O)[C@@H]2[C@H]3C(=CC[C@@H]2C1=O)C1(OCCCO1)[C@H]1O[C@H]1[C@H]3O` as the compound, how does the z-score read?
The z-score was 1.18 (inactive).

For `O=C1[C@H]2[C@H]3[C@H](O)[C@H](O)CC(=NOCc4ccccc4)[C@@H]3CC[C@H]2C(=O)N1C[C@@H]1CCCO1`, which z-score is on record?
The z-score was 0.305 (inactive).

Which z-score does the source give for `COC(=O)[C@H]1O[C@@H](c2c(OC)c(OC)c(C)c(OC)c2OC)[C@H](C)[C@@H](O)[C@H]1C` here?
The z-score was 0.587 (inactive).

With `C#CCCCON=C1C[C@@H](O)[C@@H](O)[C@@H]2[C@@H]3C(=O)N(C(C)(C)C)C(=O)[C@@H]3CC[C@H]12` as the compound, how does the z-score read?
Its z-score is 0.204 (inactive).

For `C=CC[C@@H]1C=C[C@H](ON=C(C)CCN2CCc3nc(-c4ccccc4)c(-c4ccccc4)cc3C2)[C@@H](CO)O1`, which z-score is on record?
The z-score was 0.538 (inactive).

Which z-score does the source give for `CC(C)=CCCC(C)=CCON=C1C[C@@H](O)[C@@H](O)[C@@H]2[C@@H]3C(=O)N(Cc4ccccc4)C(=O)[C@@H]3CC[C@H]12` here?
Its z-score is -0.748 (inactive).

Which z-score does the source give for `C[n+]1ccc(-c2ccc(CO)cc2)cc1` here?
The z-score was -0.0148 (inactive).

Which z-score does the source give for `CC(C)=CCCC(C)=CCON=C1C[C@@H](O)[C@@H](O)[C@@H]2[C@@H]3C(=O)N(c4cccc(Oc5ccccc5)c4)C(=O)[C@@H]3CC[C@@H]12` here?
The z-score was -2 (inactive).

For `CO[C@@H]1COC(=O)[C@H](CCSC)NC(=O)CC=C[C@@H](C)COC(=O)[C@H](C)NC(=O)CC=C[C@H]1C`, which z-score is on record?
Its z-score is 0.353 (inactive).

For `CON=CC[C@@H]1C=C[C@H](OC(C)=O)[C@@H](COC(C)=O)O1`, which z-score is on record?
The z-score was 0.245 (inactive).

Which z-score does the source give for `CC(C)CON=C1C[C@@H](O)[C@@H](O)[C@@H]2[C@@H]3C(=O)N(c4ccc(F)cc4F)C(=O)[C@@H]3CC[C@H]12` here?
The z-score was -1.09 (inactive).

With `CC(C)(C)N1C(=O)[C@H]2[C@H]3[C@H](O)[C@H](O)CC(=NOCc4ccccc4)[C@H]3CC[C@H]2C1=O` as the compound, how does the z-score read?
The z-score was 0.133 (inactive).

Which z-score does the source give for `C[C@@H](c1ccccc1)N1C(=O)[C@H]2[C@H]3[C@H](O)[C@H](O)CC(=NOCc4ccccc4)[C@H]3CC[C@H]2C1=O` here?
Its z-score is 1.21 (inactive).

With `CCOC(=O)[C@H](Cc1ccccc1)NC(=O)CCC1CC(OC(=O)NCc2cccc3ccccc23)CC2(CCCC(COC(=O)NCC(c3ccccc3)c3ccccc3)O2)O1` (stereo partly drawn) as the compound, how does the z-score read?
Its z-score is -0.343 (inactive).

assay: modulators of S6 phosphorylation in cells, primary screen, cell-based, A549, cytoblot, luminescence, serum-stimulated (AID 1158); settings: A549 phospho-S6 cytoblot, 5 h, higher = more signal;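 note: serum-stimulated A549 lung adenocarcinoma cells; signal is phosphorylated S6 detected by cytoblot immunostaining with HRP secondary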

For `CCOC(=O)[C@H](Cc1ccccc1)NC(=O)CCC1CC(OC(=O)NCc2cccc3ccccc23)CC2(CCCC(COC(=O)NCc3cccc(C(F)(F)F)c3)O2)O1` (stereo partly drawn), which z-score is on record?
Its z-score is -0.283.

With `COC(=O)CC=C[C@@H](C)[C@@H](C=NOC(C)CN1CCCc2nc(C)c(C)cc21)OC` (stereo partly drawn) as the compound, how does the z-score read?
Its z-score is -0.77.

Which z-score does the source give for `COC(=O)[C@@H]1CC[C@H](C)[C@@H](c2ccc(C)cc2)N1C(=O)c1ccc(C=NO[C@H](C)c2cn([C@H](CO)Cc3ccccc3)nn2)cc1` here?
Its z-score is -0.0872.

Which z-score does the source give for `CO[C@@H]1C=CCC(=O)N[C@@H](C)C(=O)OC[C@@H](OC)[C@H](C)CCCC(=O)OC[C@H]1C` here?
Its z-score is -0.417.

For `COc1ccc(O[C@H]2C=C[C@@H](c3ccccc3)O[C@@H]2CON=C(C)C)cc1`, which z-score is on record?
Its z-score is -0.807.

For `CCOC(=O)[C@H](CC(C)C)NC(=O)CCC1CC(OC(=O)NCc2cccc3ccccc23)CC2(CCCC(COC(=O)NCCOC)O2)O1` (stereo partly drawn), which z-score is on record?
Its z-score is 0.142.

Which z-score does the source give for `CCCCC#C[C@@H]1C=C[C@H](Oc2ccc(C(=O)OC)cc2)[C@@H](COC(=O)OCC)O1` here?
Its z-score is 0.164.

Which z-score does the source give for `Cc1ccc(S(=O)(=O)n2c3ccccc3c3nnc(C(=O)c4ccccc4)nc32)cc1` here?
The z-score was 0.479.

With `COc1ccc(O[C@H]2C=C[C@@H](c3ccccc3)O[C@@H]2CON=CC[C@@H]2C=C[C@H](OC(C)=O)[C@@H](COC(C)=O)O2)cc1` as the compound, how does the z-score read?
The z-score was -0.981.

Which z-score does the source give for `O=C(NN=C1C[C@@H](O)[C@@H](O)[C@@H]2[C@@H]3C(=O)N(Cc4ccccc4)C(=O)[C@@H]3CC[C@@H]12)OCc1ccccc1` here?
The z-score was 0.0339.

With `COc1ccc(O[C@H]2C=C[C@@H](c3ccccc3)O[C@@H]2COC(=O)CCC(C)=NO[C@@H]2O[C@H](COC(C)=O)[C@@H](OC(C)=O)[C@H](OC(C)=O)[C@H]2OC(C)=O)cc1` as the compound, how does the z-score read?
The z-score was -1.01.

For `CO[C@H]1COC(=O)CC=C[C@H](C)[C@@H](OC)COC(=O)[C@@H](C)NC(=O)CC=C[C@@H]1C`, which z-score is on record?
Its z-score is 1.03.

With `CC(C)[C@@H](OCc1ccccc1)[C@H](C)C=NOC[C@@H](O)COCc1ccco1` as the compound, how does the z-score read?
Its z-score is 0.0388.

For `CCCCC#C[C@@H]1C=C[C@H](OC(C)=O)[C@@H](COC(C)=O)O1`, which z-score is on record?
Its z-score is -0.268.

Which z-score does the source give for `CO[C@@H]1COC(=O)[C@@H](C)COC(=O)[C@@H](C)NC(=O)CC=C[C@@H]1C` here?
Its z-score is 1.

With `C[C@H]1Cc2c(COc3ccccc3)nc3c(c2CO1)CN(CCOc1ccccc1)CC3` as the compound, how does the z-score read?
The z-score was 0.44.

For `CCCNC(=O)OC[C@H]1O[C@H](CCON=C(C)CCC(=O)OC[C@H]2O[C@H](c3ccccc3)C=C[C@@H]2Oc2ccc(OC)cc2)C=C[C@@H]1Oc1ccc(OC)cc1`, which z-score is on record?
Its z-score is -0.441.

Which z-score does the source give for `CCOC(=O)NN=C1C[C@@H](O)[C@@H](O)[C@@H]2[C@@H]3C(=O)N(C(C)(C)C)C(=O)[C@@H]3CC[C@H]12` here?
Its z-score is 0.698.

For `C[C@@H](ON=C1[C@H]2CCn3c(=O)n(-c4ccccc4)c(=O)n3[C@H]2[C@H](O)[C@@H]2O[C@H]12)c1cn([C@@H]2COC[C@H]2O)nn1`, which z-score is on record?
Its z-score is -0.574.

With `COc1ccc(COC(=O)NN=C2C[C@@H](O)[C@@H](O)[C@@H]3[C@@H]4C(=O)N(C5CCCCC5)C(=O)[C@@H]4CC[C@H]23)cc1` as the compound, how does the z-score read?
The z-score was 0.173.

For `CC(=O)OC[C@H]1O[C@H](C#Cc2ccccc2)C=C[C@@H]1OC(C)=O`, which z-score is on record?
The z-score was -0.283.

Which z-score does the source give for `O=C1CCCC=C1C(CCc1ccccc1)OC(=O)c1ccc(Br)cc1` (stereo not drawn) here?
The z-score was 0.307.

With `CCN1C(=O)[C@@H]2[C@H]3C(=CC[C@@H]2C1=O)C1(OCCCO1)[C@H]1O[C@H]1[C@H]3O` as the compound, how does the z-score read?
The z-score was -0.295.

For `O=C1[C@H]2[C@H]3[C@H](O)[C@H](O)CC(=NOCc4ccccc4)[C@@H]3CC[C@H]2C(=O)N1C[C@@H]1CCCO1`, which z-score is on record?
The z-score was -0.0701.

For `COC(=O)[C@H]1O[C@@H](c2c(OC)c(OC)c(C)c(OC)c2OC)[C@H](C)[C@@H](O)[C@H]1C`, which z-score is on record?
The z-score was 0.817.

With `C#CCCCON=C1C[C@@H](O)[C@@H](O)[C@@H]2[C@@H]3C(=O)N(C(C)(C)C)C(=O)[C@@H]3CC[C@H]12` as the compound, how does the z-score read?
The z-score was -0.162.

For `C=CC[C@@H]1C=C[C@H](ON=C(C)CCN2CCc3nc(-c4ccccc4)c(-c4ccccc4)cc3C2)[C@@H](CO)O1`, which z-score is on record?
The z-score was -0.0288.

For `CC(C)=CCCC(C)=CCON=C1C[C@@H](O)[C@@H](O)[C@@H]2[C@@H]3C(=O)N(Cc4ccccc4)C(=O)[C@@H]3CC[C@H]12`, which z-score is on record?
Its z-score is -0.352.

Which z-score does the source give for `C[n+]1ccc(-c2ccc(CO)cc2)cc1` here?
The z-score was -0.6.

With `CC(C)=CCCC(C)=CCON=C1C[C@@H](O)[C@@H](O)[C@@H]2[C@@H]3C(=O)N(c4cccc(Oc5ccccc5)c4)C(=O)[C@@H]3CC[C@@H]12` as the compound, how does the z-score read?
Its z-score is 0.313.

With `CO[C@@H]1COC(=O)[C@H](CCSC)NC(=O)CC=C[C@@H](C)COC(=O)[C@H](C)NC(=O)CC=C[C@H]1C` as the compound, how does the z-score read?
Its z-score is 0.399.

With `CON=CC[C@@H]1C=C[C@H](OC(C)=O)[C@@H](COC(C)=O)O1` as the compound, how does the z-score read?
The z-score was -0.841.

Which z-score does the source give for `CC(C)CON=C1C[C@@H](O)[C@@H](O)[C@@H]2[C@@H]3C(=O)N(c4ccc(F)cc4F)C(=O)[C@@H]3CC[C@H]12` here?
The z-score was -0.0969.

For `CC(C)(C)N1C(=O)[C@H]2[C@H]3[C@H](O)[C@H](O)CC(=NOCc4ccccc4)[C@H]3CC[C@H]2C1=O`, which z-score is on record?
The z-score was -0.371.

With `C[C@@H](c1ccccc1)N1C(=O)[C@H]2[C@H]3[C@H](O)[C@H](O)CC(=NOCc4ccccc4)[C@H]3CC[C@H]2C1=O` as the compound, how does the z-score read?
Its z-score is -0.182.

For `CCOC(=O)[C@H](Cc1ccccc1)NC(=O)CCC1CC(OC(=O)NCc2cccc3ccccc23)CC2(CCCC(COC(=O)NCC(c3ccccc3)c3ccccc3)O2)O1` (stereo partly drawn), which z-score is on record?
Its z-score is 0.704.
